# Measured values: article PMC8384837, “Expanding the binding specificity for RNA recognition by a PUF domain”
# Numbering of substitutions follows the chain as printed.
# Legend:
# Experiment in all cases: yeast three-hybrid, YBZ-1, SC-Leu-His + 0.5 mM 3-AT, 4 days
# Conditions in all cases: tags: N-Gal4 AD-HA kept; label: inside an RPR1-promoter hybrid RNA with tandem MS2 sites; ssRNA
# [1] = target: PUM1 PUF domain R7-RER (Homo sapiens, UniProt Q14671 828-1176, S1079R;N1080E;E1083R)
# How it was run: (§1)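 The interaction score is the log change in variant frequency from input to selection. Scores were computed in log2 with a pseudocount of 1 for absent variants, using Illumina sequencing of PCR-amplified repeat regions. The input came from four days on SC-Leu and the selection from four days on SC-Leu-His + 0.5 mM 3-AT. The cells were strain YBZ-1 (LexA–MS2 coat fusion, HIS3 reporter) co-expressing Pumilio-1 PUF domain libraries and matching RNA elements from a centromeric plasmid.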
# [2] = target: T1, PUM1 PUF domain R6-IYS (Homo sapiens, UniProt Q14671 828-1176, N1043I;Q1047S)
# T1 sequence: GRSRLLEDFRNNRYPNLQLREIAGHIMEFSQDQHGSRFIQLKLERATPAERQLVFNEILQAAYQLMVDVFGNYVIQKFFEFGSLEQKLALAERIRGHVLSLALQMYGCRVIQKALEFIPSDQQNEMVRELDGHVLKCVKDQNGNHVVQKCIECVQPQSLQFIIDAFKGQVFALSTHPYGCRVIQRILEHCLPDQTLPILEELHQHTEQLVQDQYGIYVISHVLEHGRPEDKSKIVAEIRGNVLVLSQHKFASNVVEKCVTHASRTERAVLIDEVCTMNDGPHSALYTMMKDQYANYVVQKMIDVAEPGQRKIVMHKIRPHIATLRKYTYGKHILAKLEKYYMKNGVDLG
# How it was run: as §1
# [3] = target: PUM1 PUF domain R4-CMI (Homo sapiens, UniProt Q14671 828-1176, N971C;H972M;Q975I)
# How it was run: as §1
# [4] = target: PUM1 PUF domain R8-YFR (Homo sapiens, UniProt Q14671 828-1176, N1122Y;Y1123F;Q1126R)
# How it was run: as §1
# [5] = target: T2, PUM1 PUF domain R6-WWR (Homo sapiens, UniProt Q14671 828-1176, N1043W;Y1044W;Q1047R)
# T2 sequence: T1 sequence with I216W, Y217W, S220R
# How it was run: as §1
# [6] = target: PUM1 PUF domain R3-RPK (Homo sapiens, UniProt Q14671 828-1176, C935R;R936P;Q939K)
# How it was run: as §1
# [7] = target: PUM1 PUF domain R4-ANT (Homo sapiens, UniProt Q14671 828-1176, N971A;H972N;Q975T)
# How it was run: as §1
# [8] = target: PUM1 PUF domain R8-FYF (Homo sapiens, UniProt Q14671 828-1176, N1122F;Q1126F)
# How it was run: as §1
# [9] = target: PUM1 PUF domain R5-RNL (Homo sapiens, UniProt Q14671 828-1176, C1007R;R1008N;Q1011L)
# How it was run: as §1
# [10] = target: PUM1 PUF domain R5-KNQ (Homo sapiens, UniProt Q14671 828-1176, C1007K;R1008N)
# How it was run: as §1
# [11] = target: PUM1 PUF domain R1-VWR (Homo sapiens, UniProt Q14671 828-1176, S863V;R864W;Q867R)
# How it was run: as §1
# [12] = target: PUM1 PUF domain R3-GCE (Homo sapiens, UniProt Q14671 828-1176, C935G;R936C;Q939E)
# How it was run: as §1
# [13] = target: PUM1 PUF domain R1-SWD (Homo sapiens, UniProt Q14671 828-1176, R864W;Q867D)
# How it was run: as §1
# [14] = target: PUM1 PUF domain R7-QCK (Homo sapiens, UniProt Q14671 828-1176, S1079Q;N1080C;E1083K)
# How it was run: as §1
sequence,measurement,setting,value
GGCUAGAACUAGUGGAUCCCCCGGCGCCCGGCGGCUCGAGCCCGGGUAAGUUUAAAUAGUCUGCAUGCCGCCGGGCGCCAUGCCUGCAGGUCGACUCUAGAAAACAUG,binding signal,[1],4.54 log2 enrichment (interaction score)
GGCUAGAACUAGUGGAUCCCCCGGCGCCCGGCGGCUCGAGCCCGGGUAAGUGUAAAUAGUCUGCAUGCCGCCGGGCGCCAUGCCUGCAGGUCGACUCUAGAAAACAUG,binding signal,[2],2.42 log2 enrichment (interaction score)
same,binding signal,[3],2.77 log2 enrichment (interaction score)
same,binding signal,[4],5.17 log2 enrichment (interaction score)
same,binding signal,[5],5.15 log2 enrichment (interaction score)
GGCUAGAACUAGUGGAUCCCCCGGCGCCCGGCGGCUCGAGCCCGGGUAAGUGUAAUUAGUCUGCAUGCCGCCGGGCGCCAUGCCUGCAGGUCGACUCUAGAAAACAUG,binding signal,[6],4.23 log2 enrichment (interaction score)
GGCUAGAACUAGUGGAUCCCCCGGCGCCCGGCGGCUCGAGCCCGGGUAAGUGUAUAUAGUCUGCAUGCCGCCGGGCGCCAUGCCUGCAGGUCGACUCUAGAAAACAUG,binding signal,[7],2.52 log2 enrichment (interaction score)
GGCUAGAACUAGUGGAUCCCCCGGCGCCCGGCGGCUCGAGCCCGGGUAAGCGUAAAUAGUCUGCAUGCCGCCGGGCGCCAUGCCUGCAGGUCGACUCUAGAAAACAUG,binding signal,[8],2.55 log2 enrichment (interaction score)
same,binding signal,[4],5.19 log2 enrichment (interaction score)
GGCUAGAACUAGUGGAUCCCCCGGCGCCCGGCGGCUCGAGCCCGGGUAAGUGUCAAUAGUCUGCAUGCCGCCGGGCGCCAUGCCUGCAGGUCGACUCUAGAAAACAUG,binding signal,[9],2.83 log2 enrichment (interaction score)
GGCUAGAACUAGUGGAUCCCCCGGCGCCCGGCGGCUCGAGCCCGGGUAAGUGUUAAUAGUCUGCAUGCCGCCGGGCGCCAUGCCUGCAGGUCGACUCUAGAAAACAUG,binding signal,[9],3.54 log2 enrichment (interaction score)
same,binding signal,[10],4.28 log2 enrichment (interaction score)
GGCUAGAACUAGUGGAUCCCCCGGCGCCCGGCGGCUCGAGCCCGGGUAAGUGAAAAUAGUCUGCAUGCCGCCGGGCGCCAUGCCUGCAGGUCGACUCUAGAAAACAUG,binding signal,[5],2.69 log2 enrichment (interaction score)
GGCUAGAACUAGUGGAUCCCCCGGCGCCCGGCGGCUCGAGCCCGGGUAAGUGUAAAUUGUCUGCAUGCCGCCGGGCGCCAUGCCUGCAGGUCGACUCUAGAAAACAUG,binding signal,[11],2.37 log2 enrichment (interaction score)
GGCUAGAACUAGUGGAUCCCCCGGCGCCCGGCGGCUCGAGCCCGGGUAAGUGUAAAUCGUCUGCAUGCCGCCGGGCGCCAUGCCUGCAGGUCGACUCUAGAAAACAUG,binding signal,[11],1.8 log2 enrichment (interaction score)
GGCUAGAACUAGUGGAUCCCCCGGCGCCCGGCGGCUCGAGCCCGGGUAAGUGUAAGUAGUCUGCAUGCCGCCGGGCGCCAUGCCUGCAGGUCGACUCUAGAAAACAUG,binding signal,[12],4.51 log2 enrichment (interaction score)
GGCUAGAACUAGUGGAUCCCCCGGCGCCCGGCGGCUCGAGCCCGGGUAAGUGUAAAUGGUCUGCAUGCCGCCGGGCGCCAUGCCUGCAGGUCGACUCUAGAAAACAUG,binding signal,[13],4.27 log2 enrichment (interaction score)
GGCUAGAACUAGUGGAUCCCCCGGCGCCCGGCGGCUCGAGCCCGGGUAAGUCUAAAUAGUCUGCAUGCCGCCGGGCGCCAUGCCUGCAGGUCGACUCUAGAAAACAUG,binding signal,[14],3.12 log2 enrichment (interaction score)
